Screening data: PubChem BioAssay, several laboratories
BoNT F protease – blocks Botulinum neurotoxin F light chain protease; Multiplex microsphere protease cleavage assay, flow cytometry; inhibition, % at 10 µM; 0.22% of 360,000 active; in the data active = inhibition above about 35%, passing the limit was not always enough; inconclusive = no clear call, values can overlap the other calls; note: plate controls were buffer without enzyme for full effect and enzyme alone for no effect
Bead autofluor – compound fluorescence in toxin protease inhibitor counterscreen | AID 624483 | 3.1% of 360,000 active | compound autofluorescence counterscreen, microsphere flow cytometry; hits give high values | fluorescence intensity (no concentration beside the values); in the data active = fluorescence intensity above about 16000; inconclusive = no clear call, values can overlap the other calls
BoNT A protease – BoNT A light chain protease inhibition. inhibition, % at 10 µM. 0.17% of 360,000 active. multiplex microsphere protease substrate cleavage, flow cytometry. AID 588499; note: plate controls were buffer without enzyme for full effect and enzyme alone for no effect
PfHsp40 rescue – rescue of PfHsp40-mediated yeast toxicity; S. cerevisiae expressing PfHsp40, growth rescue, ATP luminescence; growth rescue, % at 12.5 µM; 0.68% of 340,000 active; in the data active = growth rescue above about 28%, passing the limit was not always enough; inconclusive = no clear call, values can overlap the other calls;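 note: yeast W303a lacking pdr1 and pdr3 grown in galactose medium; growth measured after three days at 30 °C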
Anthrax LF inh2 – blocks Bacillus anthracis lethal factor protease; P15917; multiplex microsphere protease cleavage assay, LF; inhibition, % at 10 µM; 0.12% of 360,000 active; AID 588501; note: plate controls were buffer without enzyme for full effect and enzyme alone for no effect
MazF activator – activators of E. coli MazEF toxin-antitoxin RNase | P0AE70 | FAM/BHQ RNA-DNA oligo cleavage fluorescence, 5 h | activation, % at 20 µM | 0.32% of 350,000 active; in the data active = activation above about 50%
Target sequence (P0AE70 whole entry, looked up): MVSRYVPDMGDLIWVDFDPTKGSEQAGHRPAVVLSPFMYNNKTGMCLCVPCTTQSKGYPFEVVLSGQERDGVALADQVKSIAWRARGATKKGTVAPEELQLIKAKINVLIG
The depositor's hits bear a star; ? = inconclusive; . = not tested or not shown. In the library only some 4.3% were active in any assay of this set; here they are far more common. Cut-off read from the data, not from the text of the source, unless noted: active = inhibition above about 30%; inconclusive = no clear call, values can overlap the other calls; inactive = below that.

SMILES | BoNT F protease | Bead autofluor | BoNT A protease | PfHsp40 rescue | Anthrax LF inh2 | MazF activator
O=C(Nc1ccc(Cl)cc1C(=O)Nc1ccc(Br)cn1)c1ccco1 | -6 | 20162* | -2 | 270* | 0 | -1
CCNC(=O)COC(=O)C1CCC(=O)N(c2ccc(OC)cc2)C1c1ccc(OC)cc1 (stereo unspecified) | -2 | 21386* | -1 | 0 | -3 | 6
O=c1c(Br)ccc(Br)cc1Br | 5 | 3473 | 0 | 77* | 0 | 7
O=C(Nc1cccc(C(F)(F)F)c1)C1CCCN1S(=O)(=O)c1cccc2cccnc12 (stereo unspecified) | -2 | 20787* | ? | -2 | -1 | -5
Nc1nc(SCC(=O)N2CCCC2)[nH]c(=O)c1NC(=O)c1cccs1 | -6 | 3459 | -1 | -1 | -4 | -13
COc1ccc(NC(=O)NC2(C(=O)N3CCCC(C)C3)CCCCC2)cc1 (stereo unspecified) | -12 | 6729 | -4 | -1 | -2 | 3
CCOC(=O)c1c(C)c(C(=O)NCc2ccc3c(c2)OCO3)c(C)n1C | -8 | 16759* | -2 | 0 | -2 | 1
CC(C)(C)c1ccc(S(=O)(=O)N2CC(=O)Nc3ccccc32)cc1 | -3 | 23729* | -1 | 0 | 0 | 9
CCn1ncc(C2=NOC(C(=O)Nc3cc(OC)c(Cl)cc3OC)C2)c1C (stereo unspecified) | 1 | 18923* | 2 | 1 | -1 | 2
O=C(CSc1nc2ccccc2[nH]1)NCCCn1ccnc1 | 1 | 16490* | 1 | 0 | 0 | 0
CCOC(=O)c1ccc(S(=O)(=O)N2CCN(CC3CC=CCC3)CC2)cc1 (stereo unspecified) | 7 | 17091* | ? | -2 | -8 | -1
COc1ccc(C2=NOC(C(=O)Nc3cccnc3)C2)cc1OC (stereo unspecified) | 0 | 4748 | 0 | -1 | -4 | -4
CCS(=O)(=O)N1CCC(C(=O)NCc2ccc3c(c2)OCO3)CC1 | 3 | 7669 | 0 | 0 | -3 | 8
N#Cc1c(-c2ccccc2)cc(-c2ccc(O)cc2)nc1N | 0 | 3133 | -2 | 10 | 3 | 6
CNC(=O)N1CCC(C(=O)c2c(C)c(C)c(C)c(C)c2C)CC1 | 19 | 4403 | -5 | 2 | 14 | 2
CCOc1ccccc1C(=O)NC(C)c1ccc2c(c1)OCO2 (stereo unspecified) | 2 | 18046* | 5 | 1 | 1 | 2
CCCCC(=O)/C=C/n1c(=S)oc2ccccc21 | 6 | 2496 | 1 | -2 | -1 | -6
Cc1cc2c(C)cc(=O)oc2c2c1NCCC2 | -7 | 25354* | -6 | 0 | -2 | 8
Cc1cc(/C=C2/C(=O)N(C)C(=S)N2C)ccc1N1CCCC1 | 30 | 15497 | 36* | -1 | 22 | -82
Cc1ccc(NC(=O)CC2(CC(=O)O)CCCC2)cc1 | 33 | 4216 | 0 | -1 | 11 | 7
O=C1C2(CCCC13COC(c1ccc(O)cc1)OC3)COC(c1ccc(O)cc1)OC2 (stereo unspecified) | . | . | . | . | . | 5
Cc1ccc(C)c(NC(=O)CCC(=O)N/N=C/c2ccc[nH]2)c1 | -3 | 21086* | -1 | 0 | -1 | 11
CCOc1ccccc1NC(=O)CN1C(=O)NC(Cc2c[nH]c3ccccc23)C1=O (stereo unspecified) | 5 | 3390 | 1 | 0 | -1 | 7
COc1cnc(-c2ccccn2)nc1Sc1ccc(Cl)cc1 | -6 | 21806* | ? | 1 | -2 | -14
Cc1ccc2nc(C3CCN(CC(=O)Nc4ccc5c(c4)OCCO5)CC3)[nH]c2c1 | -4 | 23511* | 0 | 0 | -1 | 5
SMILES | BoNT F protease | Bead autofluor | BoNT A protease | PfHsp40 rescue | Anthrax LF inh2 | MazF activator
COc1ccc(-n2c(-c3ccc(C)cc3)nc3ccccc3c2=O)cc1 | -7 | 5961 | 0 | 0 | 3 | 5
Cc1cc(NC(=O)c2cc(-c3cccc(Cl)c3)on2)no1 | 13 | 10572 | 1 | -1 | 0 | -1
Cc1nc(Nc2nc(CSc3ccc(Cl)cc3)cc(=O)[nH]2)nc2ccccc12 | -14 | 2644 | -1 | -1 | -1 | -16
Cc1ccccc1N(CC(=O)N1CCOCC1)S(C)(=O)=O | -4 | 3456 | -1 | -2 | -8 | -3
CCOC(=O)N1CCC(NC(=O)C2CCN(C(=O)c3cc4sccc4n3CC)CC2)CC1 | -3 | 5867 | -1 | 0 | 10 | 12
COc1ccc2c(c1)C1NC(=S)N[C@@](C)(O2)C1C(=O)Nc1ccccc1 (stereo partly specified) | -9 | 2428 | 0 | 1 | 0 | 1
Cn1cc(Cl)c(/C(N)=N/OC(=O)c2ccccc2C(F)(F)F)n1 | 2 | 4134 | 0 | -1 | -1 | 4
O=C(NC(Cc1ccccc1)C(=O)O)/C(=C/c1ccccc1)NC(=O)c1ccco1 (stereo unspecified) | 1 | 5369 | -2 | -1 | -1 | -9
COc1ccccc1NC(=O)CNC(=O)c1ccccc1C | -4 | 24190* | -3 | -1 | -1 | -2
Cc1ccc(C(=O)Nc2cccc(C(=O)N/N=C/c3ccc(F)cc3)c2)cc1 | 6 | 3414 | -1 | 3 | -8 | 63*
Cc1cccc(-n2c(CCn3nc(C)c([N+](=O)[O-])c3C)n[nH]c2=S)c1 | 0 | 16467* | -1 | 1 | -3 | -1
CC(C)c1ccc(-c2cc(C(=O)N3CCOCC3)c3cc(Br)ccc3n2)cc1 | -18 | 7564 | -7 | 1 | -2 | 4
O=C(COc1ccc(Br)cc1Br)NC(=S)N1CCCc2ccccc21 | 7 | 5356 | 24 | 1 | 31* | 1
FC(F)(F)c1cnc(N2CCSCC2)c(Cl)c1 | -17 | 4831 | -1 | 1 | -7 | 8
COc1ccc(Cl)cc1N1C(=O)CC(N2CCc3ccccc32)C1=O (stereo unspecified) | 15 | 4306 | 1 | 43* | 2 | 0
CC(C)C[C@@H]1Cc2[nH][nH]c(=O)c2[C@H](c2ccc(Cl)cc2)O1 | -5 | 5466 | 1 | . | 7 | .
Cc1occc1C(=O)Nc1sccc1C(N)=O | -11 | ? | -4 | 3 | -5 | -1
Cc1ccc(C)c(OCCn2cc(/C=C(\C#N)C(=O)NCc3cccs3)c3ccccc32)c1 | 3 | 22488* | 2 | -1 | -2 | -6
Cn1c(=O)[nH]c(=O)c2c1nc(NCc1ccco1)n2Cc1ccccc1Cl | -3 | 3674 | 0 | -2 | -6 | 2
Cc1cc(Br)ccc1OCC(=O)N(Cc1nc(-c2ccccc2)no1)C(C)C | -1 | 20443* | 1 | 3 | 0 | -9
Cc1cc(C)n2nc(CC(=O)NC3CCCCCC3)nc2n1 | -4 | 19846* | -1 | -2 | -2 | 2
